# Screening results: PubChem, Broad Institute
# aSyn UTR act: Activators via SNCA 5'UTR binding, MLPCN; activity score, % (tested at 7.5 µM), hits read low; AID 1814, 2009; alpha-synuclein 5'UTR reporter, activators screen; 300,000 compounds, 7.1% hits; in the data active means activity score below about -60%
# * marks the source's active call; other numbers are inactive results. Not all results are given here.
SMILES,aSyn UTR act
O=C(CSc1ccccn1)Nc1ccc2c(c1)CCC2,-77*
C=CCN(C(=O)CN1CCCCC1)c1nc(-c2ccccc2)cs1,-110*
Cc1cc(NS(=O)(=O)c2ccc(NC(=O)c3cc4c(=O)n5ccccc5nc4s3)cc2)nc(C)n1,-79*
Cc1ccc(C(=O)Nc2cccc(C(F)(F)F)c2)cc1Nc1ncnc2nc[nH]c12,78
COc1cc(SC)ccc1C(=O)OCC(=O)N1CCCC1,-74*
CC(=O)c1ccc(NC(=S)NCc2ccco2)cc1,-67*
N#CCn1cc(/C=N/NC(=O)c2cc3c(ccc4ccccc43)o2)c2ccccc21,-112*
COC(=O)c1cn(C(=O)c2ccc(OC)cc2)c2ccccc12,-147*
O=C1c2ccccc2CN1c1ccccc1,-107*
O=C(NCc1ccccn1)C(=O)Nc1ccccc1,-150*
CCCOc1ccc(-c2nnc(-c3ccncc3)o2)cc1,-80*
O=C(c1cc2ccccc2o1)c1nc2c(n1O)CCCCC2,-73*
CN(Cc1ccsc1)C(=O)CCc1nnc(CCCc2ccccc2)o1,-119*
NC(=O)C1=C[C@H](c2ccccc2)C[C@H](OCc2ccc(CO)cc2)O1,-67*
N/C(=N\O)c1ccc(NC(=O)c2ccc(Br)o2)cc1,-67*
CSc1nc(-c2ccccc2)cn1-c1ccc(NC(C)=O)cc1,-106*
O=C(Nc1ccc2c(c1)OCO2)c1cnn2cccnc12,-141*
Cc1ccc(C(=O)O/N=C(\N)c2ccc(Br)cc2)cc1C,-136*
CCn1nc(C(=O)Nc2ccc(C)c(C)c2)c(Cl)c1Cl,-91*
Cc1ccc(N2C(=O)CC(SCC(=O)Nc3ccc(S(N)(=O)=O)cc3)C2=O)cc1 (stereo unspecified),-76*
Cn1c(=NC(=O)C2=NNC(=O)CC2)sc2ccccc21,60
Cc1ccc(S(=O)(=O)c2nc(S(C)(=O)=O)sc2N2CCCCCC2)cc1,-113*
CC(=O)Nc1ccccc1C(=O)C(=O)Nc1ccc(C)c(F)c1,-264*
Cc1ccc(O)c(C=Nc2cc(C)ccc2O)c1,-92*
Cc1nc2ccc(NC(=O)c3ccco3)cc2s1,-90*
SMILES,aSyn UTR act
CCOC(=O)c1ccc(NC(=O)C2CCCN(c3cnccn3)C2)cc1 (stereo unspecified),-88*
COc1cccc(/C=N/n2cnc3cc(C)c(C)cc32)c1OC,-97*
CCOC(=O)C1(Cc2ccccc2C)CCCN(C(=O)c2sccc2C)C1 (stereo unspecified),-70*
COc1ccc(C2=NN(C(=O)COc3ncnc4ccccc34)C(c3ccco3)C2)cc1 (stereo unspecified),64
O=C(OC1CCCCC1)c1cc2ccccc2oc1=O,-109*
CCCCN1C(=O)C(=O)N(c2ccccc2)C1=S,-135*
O=c1c2cc(-c3ccccc3)sc2ncn1-n1cccc1,-255*
O=C(Nc1ccc2nc(-c3ccco3)c(-c3ccco3)nc2c1)NC1CC1,-65*
CC(C)c1ccc(NC(=O)Nc2cnccn2)cc1,-212*
O=[N+]([O-])c1ccc(/C=N/n2cnc3ccccc32)s1,68
COc1ccc(NC(=O)c2ccc([N+](=O)[O-])s2)c([N+](=O)[O-])c1,-92*
Cc1cccc(-n2nnc(C(=O)N3CCc4ccccc4C3)c2N)c1,-71*
CCCC[n+]1ccn(C2=C([O-])c3ccccc3C(=O)/C2=N\S(=O)(=O)c2ccc(Cl)cc2)c1,66
CC(=O)C(C)Oc1ccc2c3c(c(=O)oc2c1)CCCC3 (stereo unspecified),-79*
Cc1cc(C)cc(N=c2c([N+](=O)[O-])nn(-c3cccc(Cl)c3)n2O)c1,-66*
CN(C)c1ccc(C(=O)OCc2ccccc2)cc1,-74*
O=C(NNc1ncnc2c1cnn2-c1cccc(Cl)c1)c1ccco1,-158*
O=[N+]([O-])c1ccccc1S(=O)(=O)c1ccccc1,-79*
CCOC(=O)c1ccc(-c2ccc(/C=N/NC(=O)c3cncc(Br)c3)o2)cc1,-164*
Cc1cccnc1NC(=S)NCCc1ccccc1,-155*
COc1ccc(C(=O)CCc2ccccc2)cc1,-111*
Cc1c(Cl)cccc1N/C(SCC(=O)N1CCCCCC1)=C(/C#N)c1nc2ccccc2s1,-66*
CC(=O)Oc1ccc(C(=O)[C@H]2[C@H]3C(=O)N(c4ccc(C)cc4)C(=O)[C@H]3[C@@H]3C=CC=NN32)cc1,-62*
O=C(Nc1cccc(F)c1)Nc1cccc(Cl)c1,-84*
CN(C)c1ccc(C(O)Cc2nc3ccccc3n2C)cc1 (stereo unspecified),-97*
SMILES,aSyn UTR act
CCc1c(C(=O)NC2CCCc3ccccc32)[nH]c(C)c1C(C)=O (stereo unspecified),64
Clc1cccc(N/N=C(\Cc2nc3ccccc3[nH]2)c2ccccc2)c1,-102*
Oc1ccccc1N1CCN(c2ccc3ccccc3n2)CC1,-138*
C(/CCc1ccccc1)=N\Nc1nc2ccccc2[nH]1,-67*
Cc1ccc(-c2csc(C(C#N)=C3CCCC3)n2)cc1,-236*
O=C(CSc1ccc(Cl)cc1)N1CCOCC1,-69*
c1ccc(-c2nc(-c3nccc4ccccc34)oc2-c2ccccc2)cc1,-82*
C/C(=N\NC(=O)c1nnn(-c2nonc2N)c1CN(C)c1ccccc1)c1ccccn1,88
O=C(c1ccc2oc(CCc3ccccc3)nc2c1)N1CC[C@H](O)C1,-134*
Cc1ccc(-n2c(C)nn(CCOc3ccccc3)c2=O)cc1,-104*
COC(=O)Cn1c(=NC(=O)c2ccc([N+](=O)[O-])s2)sc2cc(Br)ccc21,-68*
Cc1nc2sc(-c3ccccc3)cc2c(=O)n1N,75
COc1ccccc1NC(=O)c1ccc2nc(C)sc2c1,-105*
CCn1cnc2cc(NC(=O)c3cccs3)ccc21,-109*
O=C(Nc1ccccc1Br)c1ccc(N2CCCC2=O)cc1,-124*
COc1cc(C)ccc1OCc1cc(C(=O)N2CCN(C3CCCCC3)CC2)no1,-99*
N#C/C(=C\Nc1ccc2c(c1)OCCO2)c1nc2ccccc2[nH]1,-65*
O=C(CCl)c1ccc2c(c1)CCN2C(=O)C1CC1,-94*
COc1ccc(OC)c(/C=C2\SC(=S)N(Cc3cccnc3)C2=O)c1,-62*
COc1ccc(OC)c(NC(=O)c2ccc(-c3csc(C)n3)cc2)c1,-84*
O=C(Nc1ccc2c(c1)CCC2)c1cc2ccccc2o1,-188*
NNc1nc2ccc(Cl)cc2s1,-140*
Cc1cccc(C(=O)Oc2ccc(/C=N/O)cc2)c1,-72*
Cc1c(C(N)=O)sc2nc(-c3ccccc3)cn12,-105*
O=C(NC(=S)Nc1cnc2ccccc2c1)c1ccccc1,-171*
SMILES,aSyn UTR act
Cc1cccc(-c2nnc(SCc3ccccc3)o2)c1,-102*
CCOC(=O)Cc1csc(/N=C/c2c(O)n(-c3ccc(C)c(C)c3)c(=O)c3ccccc23)n1,105
Cc1sc(NC(=O)c2ccc(=O)n(C)n2)nc1-c1ccccc1,-95*
CCOC(=O)CSc1nc2cc(OC)ccc2cc1C#N,-109*
O=C(Nc1ccccc1)Nc1ccc2ncoc2c1,-119*
O=[N+]([O-])c1cccc(N/N=C/c2cc([N+](=O)[O-])ccc2O)c1,-70*
Cc1ccc(/C=C/C(=O)c2ccc(O)cc2)cc1,-309*
N#Cc1nc(/C=C/c2ccccc2)oc1NCCCN1CCOCC1,-82*
N#Cc1cnc2nc(SCc3ccccc3)nn2c1,-149*
COc1cccc(-c2noc(-c3cccs3)n2)c1,-75*
O=c1oc2ccccc2cc1-c1nnc(-c2cccc(Br)c2)o1,-98*
COc1ccccc1C(=O)Nc1nnc(SCC(=O)Nc2ccc3c(c2)oc2ccccc23)s1,-152*
